Consider ten compounds from PubChem BioAssay (Tox21).

A short description of assay [1]: qHTS assay to identify small molecule agonists of the vitamin D receptor (VDR) signaling pathway - cell viability counter screen (AID 743224). Note: nearly all actives have a fitted effect of over 50% in size. Note: potency is the fitted concentration of half-maximal effect. The gist of the method: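 VDR-bla cell line, quantitative HTS format; 16 h compound incubation (37C, 5% CO2); ATP-based CellTiter-Glo luminescence measured in the reporter assay wells.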
For orientation: qHTS replaces the single test concentration by a dilution series.

Assay [2] is described as follows: qHTS assay to identify small molecule antagonists of the vitamin D receptor (VDR) signaling pathway - cell viability counter screen (AID 743225). Note: nearly all actives have a fitted effect of over 50% in size. The essentials:
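HEK293T VDR-bla; cpd + 1a,25-(OH)2D3 3 nM final, 16 h 37C/5% CO2; B/G FRET substrate 2 h RT; then CellTiter-Glo 30 min RT, luminescence.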

A short description of assay [3]: qHTS assay to identify small molecule agonists of the NFkB signaling pathway (AID 1159509; active = well fitted curve in the direction sought with a large enough effect in the signal ratio in the repeat runs, not every such curve was filed as active; the % refers to the signal ratio). The essentials:
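ME-180 NFkB-bla, 2,000 cells/well, overnight plating; cpd pinned in DMSO, 5 h 37 C; B/G FRET substrate 1.5 h RT; ex 405, em 460/530 nm.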

Assay [4] can be described thus: qHTS assay to identify small molecule agonists of the endoplasmic reticulum stress response signaling pathway (AID 1159516; active = well fitted activation curve with a large enough effect in the signal ratio in the repeat runs, not every such curve was filed as active; the % refers to the signal ratio). The gist of the method:
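ER stress element reporter (bla) in HeLa. 1,500 cells/well, overnight attachment; 5 hr compound; 2 hr RT substrate; dual-emission fluorescence.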

A short description of assay [5]: qHTS assay to identify small molecule agonists of the endoplasmic reticulum stress response signaling pathway - cell viability counter screen (AID 1159517; calls by dose curve;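 note: HeLa cells carrying an ER stress response element beta-lactamase reporter; nearly all actives have a fitted effect of over 50% in size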). The gist of the method: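 CellTiter-Glo was added to wells already read for beta-lactamase FRET, and luminescence was recorded 30 min later. Cells: ESRE-bla HeLa, 1,500 per well, compound exposure 5 hr at 37 C.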

A short description of assay [6]: qHTS assay to identify small molecule antagonists of the retinoid-related orphan receptor gamma (ROR-gamma) signaling pathway - cell viability counter screen (AID 1159520). Note: nearly all actives have a fitted effect of over 50% in size. The gist of the method: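 Tet-on ROR gamma CHO cells (1,000/well) were plated 4 hr, given compounds in DMSO for 2 hr at 37 C, then induced with 1 uM final doxycycline for 16 hr. Viability was read as ATP by CellTiter-Glo luminescence after 30 min.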

A short description of assay [7]: qHTS assay to identify small molecule agonists of the AP-1 signaling pathway - cell viability counter screen (AID 1159525; calls by dose curve; note: nearly all actives have a fitted effect of over 55% in size; note: potency is the fitted concentration of half-maximal effect). The gist of the method:
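ME-180 AP-1-bla, 2500 cells/well, Opti-MEM + 0.5% dialyzed FBS; overnight 37 °C; cpd 15-pt titration, 5 h 37 °C; CellTiter-Glo 30 min RT; luminescence read; normalised to TOAB and DMSO controls.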

A short description of assay [8]: qHTS assay to identify small molecule agonists of the AP-1 signaling pathway (AID 1159526; calls by dose curve).
Assay [9] addresses Retinoic acid receptor RXR-alpha (Homo sapiens) (UniProt P19793). Kind of assay: qHTS assay to identify small molecule agonists of the RXR signaling pathway (AID 1159527; calls by dose curve; note: nearly all actives have a fitted effect of over 35% in size). The gist of the method:
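Cells plated at 2,000/well, rested 5 hr at 37 C, pin-dosed with DMSO compound solutions, incubated 16 hr, then loaded with B/G FRET substrate for 2 hr at RT before dual-emission fluorescence reading.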

The nature of assay [10]: qHTS assay to identify small molecule agonists of the RXR signaling pathway - cell viability counter screen (AID 1159529). Note: nearly all actives have a fitted effect of over 50% in size. Note: potency is the fitted concentration of half-maximal effect. The essentials:
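Steps: seed RXR-alpha-UAS-bla HEK 293T cells in assay medium containing 2% charcoal-stripped FBS; incubate 5 hr; add compounds in DMSO; incubate 16 hr at 37 C; after the bla read, add CellTiter-Glo and read luminescence at 30 min.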

Assay [11] can be described thus: qHTS assay to identify small molecule antagonists of the retinoid acid receptor (RAR) signaling pathway - cell viability counter screen (AID 1159551). Note: nearly all actives have a fitted effect of over 35% in size. The gist of the method:
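Following overnight attachment, C3RL4 reporter cells received DMSO-dissolved compounds and then retinol (1 uM final). Six hours later at 37 C, ATP content was measured by CellTiter-Glo luminescence.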

Assay [12] can be described thus: qHTS assay to identify small molecule agonists of the retinoic acid receptor (RAR) signaling pathway (AID 1159553). The settings on record: C3RL4 RARE luciferase reporter, agonist, 6 h; activation: at 73.3 µM (top of the series). The essentials:
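Cell line C3RL4, RARE luciferase reporter. Treatment: compounds in DMSO, 6 hr, 37 C, 5% CO2, after overnight plating. Detection: luminescence, 30 min RT after reagent.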

The target of assay [13] is Nuclear receptor ROR-gamma (Homo sapiens) (UniProt P51449). Kind of assay: qHTS assay to identify small molecule antagonists of the retinoid-related orphan receptor gamma (ROR-gamma) signaling pathway (AID 1159521; note: nearly all actives have a fitted effect of over 50% in size; note: potency is the fitted concentration of half-maximal effect). The essentials: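 Cells were plated, rested 4 h at 37 C, exposed to compounds for 2 h, then given 1 uM final doxycycline hyclate to induce RORγ expression. After 16 h, ONE-Glo luminescence from the ROR response element reporter was measured.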

A short description of assay [14]: qHTS assay to identify small molecule antagonists of the retinoic acid receptor (RAR) signaling pathway (AID 1159552; note: nearly all actives have a fitted effect of over 50% in size; note: potency is the fitted concentration of half-maximal effect). The essentials:
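Retinol at 1 uM final stimulated RARE-luciferase expression in C3RL4 cells exposed to test compounds for 6 hr at 37 C. Reduced luminescence, read 30 min after detection reagent, indicated pathway antagonism.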

Assay [15] can be described thus: qHTS assay to identify small molecule agonists of the estrogen related receptor (ERR) signaling pathway (AID 1224820). The gist of the method:
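Cells: ERR line from NTP, 2,000/well. Pre-incubation 6 h, 37 C/5% CO2. Compound (DMSO) pin transfer, 18 h 37 C. One-Glo, 30 min RT, luminescence.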

The nature of assay [16]: qHTS assay to identify small molecule agonists of the estrogen related receptor signaling pathway with the pleiotropic PPARgamma coactivator (PGC) (AID 1224823). The essentials:
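Steps: plate PGC/ERR cells at 2,000 cells/well; incubate 6 h, 37 C/5% CO2; pin-transfer compounds (DMSO); incubate 18 h, 37 C; add One-Glo; 30 min RT; read luminescence.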

The nature of assay [17]: qHTS assay to identify small molecule antagonists of the estrogen related receptor signaling pathway with the pleiotropic PPARgamma coactivator (PGC) cell viability counter screen (AID 1224822;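 note: viability read after 17.5 h compound exposure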). The essentials:
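qHTS format, DMSO compound stocks pin-transferred onto PGC/ERR cells 6 h after plating; 17.5 h exposure at 37 C, then CellTiter-Fluor fluorescence.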

Results filed as inconclusive are left out. Activity calls are given as the source filed them. Unless noted, calls come from the whole dose curve; as a rule, active = well fitted curve in the direction sought with a large enough effect in the repeat runs; inconclusive = weak or mixed curves; inactive = no such curve, though single readings can be large; an effect the other way counts as inactive or inconclusive.

Sequence of Retinoic acid receptor RXR-alpha (Homo sapiens) (P19793 whole entry, looked up): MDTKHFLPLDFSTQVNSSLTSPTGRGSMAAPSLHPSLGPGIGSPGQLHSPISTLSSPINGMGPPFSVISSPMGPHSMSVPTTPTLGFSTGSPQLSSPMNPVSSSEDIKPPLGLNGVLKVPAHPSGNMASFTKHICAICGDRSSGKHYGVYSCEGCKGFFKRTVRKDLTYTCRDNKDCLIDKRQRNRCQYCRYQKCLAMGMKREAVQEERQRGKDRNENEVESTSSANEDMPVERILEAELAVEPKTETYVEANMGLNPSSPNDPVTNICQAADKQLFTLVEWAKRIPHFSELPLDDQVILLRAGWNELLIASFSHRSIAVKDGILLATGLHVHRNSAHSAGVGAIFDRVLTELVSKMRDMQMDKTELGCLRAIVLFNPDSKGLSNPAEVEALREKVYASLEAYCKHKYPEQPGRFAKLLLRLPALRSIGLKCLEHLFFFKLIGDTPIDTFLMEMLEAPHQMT

For the compound `Cc1cc2c(OCC(CNC(C)(C)C)OC(=O)c3ccccc3)cccc2[nH]1` (configuration not stated), the Potency entry in [1], in assay [2], in [3], in assay [4], in assay [5] and in assay [6] was “inactive” in each case. The Potency result in assay [7], in assay [8], in assay [9], in assay [10], in [11] and in [12] was “inactive” each time.
Regarding `C=C1CCC2CC1C2(C)C` (configuration not stated), the Potency result in assay [1], in [2], in assay [3], in assay [4], in assay [5] and in assay [13] was “inactive” in each case. Also, the Potency entry in assay [7], in [8], in [9], in [10], in [11] and in assay [14] was “inactive” in each case. Also, the Potency entry in [12] was “inactive”.
Regarding `CN1C[C@H](C(=O)N[C@]2(C)O[C@@]3(O)[C@@H]4CCCN4C(=O)[C@H](Cc4ccccc4)N3C2=O)C[C@@H]2c3cccc4[nH]cc(c34)C[C@H]21`, the Potency in assay [1] was 29.8 µM (active). Besides, the Potency entry in assay [3], in [4], in assay [5], in [13], in [7] and in assay [8] was “inactive” in each case. Besides, the Potency entry in assay [9], in [11], in assay [14] and in assay [12] was “inactive” each time. Moreover, the outcome in assay [15] and in assay [16] was inactive.
For the compound `CNC(=O)c1cnn(-c2nc(N)c3ncn([C@@H]4O[C@H](CO)[C@@H](O)[C@H]4O)c3n2)c1`, the Potency entry in [1], in assay [2], in assay [3], in assay [4], in assay [5] and in assay [6] was “inactive” throughout. The Potency result in assay [8], in assay [9], in assay [11], in [14] and in assay [12] was “inactive” in each case.
Regarding `COc1ccccc1N1CCN(CC(O)COc2cccc3ccccc23)CC1` (configuration not stated), the Potency entry in [1], in assay [2], in [3], in assay [4], in [5] and in assay [6] was “inactive” throughout. Besides, the Potency result in assay [11] and in assay [12] was “inactive” in each case. Further, the figures for the Potency in [7], in assay [10] and in [14] were 23.9 µM (active), 12 µM (active) and 26.6 µM (active), respectively. For the same compound, the result in [17] was inactive.
For the compound `CCC(=O)OC`, the Potency entry in assay [1], in assay [3], in assay [4], in assay [5], in assay [6] and in assay [7] was “inactive” in each case. The Potency result in assay [8], in assay [9], in [10], in assay [11], in [14] and in assay [12] was “inactive” in each case.
Take `Cc1cccc(O)c1N`: the Potency entry in assay [1], in assay [2], in [3], in assay [4], in assay [5] and in [6] was “inactive” each time. Besides, the Potency entry in assay [10], in [11], in assay [14] and in assay [12] was “inactive” throughout. Also, the Potency in assay [13] is 13.8 µM (active).
For the compound `CC(CC1c2ccccc2CCc2ccccc21)CN(C)C` (configuration not stated), the Potency result in [1], in assay [3], in [4], in assay [5], in [6] and in [7] was “inactive” throughout. Moreover, the Potency result in [9], in [11] and in assay [12] was “inactive” in each case.
For the compound `O=C(/C=C/c1ccc(O)c(O)c1)O[C@@H]1C[C@@](OC(=O)/C=C/c2ccc(O)c(O)c2)(C(=O)O)C[C@@H](O)[C@@H]1O`, the Potency entry in [1], in assay [2], in assay [3], in assay [4], in assay [5] and in assay [13] was “inactive” in each case. Further, the Potency result in assay [7], in assay [8], in assay [9], in [10], in assay [11] and in assay [14] was “inactive” throughout. The Potency entry in assay [12] was “inactive”.
With `Cc1ccc(Cl)c(Nc2ccccc2C(=O)O)c1Cl`, the Potency result in [1], in assay [2], in assay [3], in assay [5], in [7] and in assay [8] was “inactive” each time. Besides, the Potency entry in [10], in [11], in [14] and in assay [12] was “inactive” in each case. Further, in [17], the compound was called inactive.
